Test results reported in the supplement of paper PMC11732987, “Enantioselective OTUD7B fragment discovery through chemoproteomics screening and high-throughput optimisation” (Communications Chemistry, 2025).

Tests used:
Test in all cases: log2 ratio of Biotin-Ahx-Ub-VS probe labelling (fragment/DMSO); higher = less target engagement (more negative = stronger competition), active = hit call of the paper (q ≤ 0.05, log2 ratio ≤ -1)
Conditions in all cases: compound concentration: 200 uM; treatment time: 3 h
USP34 = USP34 (UniProt Q70CQ2)
USP34, sequence (Q70CQ2 whole entry, the tested form may be a part): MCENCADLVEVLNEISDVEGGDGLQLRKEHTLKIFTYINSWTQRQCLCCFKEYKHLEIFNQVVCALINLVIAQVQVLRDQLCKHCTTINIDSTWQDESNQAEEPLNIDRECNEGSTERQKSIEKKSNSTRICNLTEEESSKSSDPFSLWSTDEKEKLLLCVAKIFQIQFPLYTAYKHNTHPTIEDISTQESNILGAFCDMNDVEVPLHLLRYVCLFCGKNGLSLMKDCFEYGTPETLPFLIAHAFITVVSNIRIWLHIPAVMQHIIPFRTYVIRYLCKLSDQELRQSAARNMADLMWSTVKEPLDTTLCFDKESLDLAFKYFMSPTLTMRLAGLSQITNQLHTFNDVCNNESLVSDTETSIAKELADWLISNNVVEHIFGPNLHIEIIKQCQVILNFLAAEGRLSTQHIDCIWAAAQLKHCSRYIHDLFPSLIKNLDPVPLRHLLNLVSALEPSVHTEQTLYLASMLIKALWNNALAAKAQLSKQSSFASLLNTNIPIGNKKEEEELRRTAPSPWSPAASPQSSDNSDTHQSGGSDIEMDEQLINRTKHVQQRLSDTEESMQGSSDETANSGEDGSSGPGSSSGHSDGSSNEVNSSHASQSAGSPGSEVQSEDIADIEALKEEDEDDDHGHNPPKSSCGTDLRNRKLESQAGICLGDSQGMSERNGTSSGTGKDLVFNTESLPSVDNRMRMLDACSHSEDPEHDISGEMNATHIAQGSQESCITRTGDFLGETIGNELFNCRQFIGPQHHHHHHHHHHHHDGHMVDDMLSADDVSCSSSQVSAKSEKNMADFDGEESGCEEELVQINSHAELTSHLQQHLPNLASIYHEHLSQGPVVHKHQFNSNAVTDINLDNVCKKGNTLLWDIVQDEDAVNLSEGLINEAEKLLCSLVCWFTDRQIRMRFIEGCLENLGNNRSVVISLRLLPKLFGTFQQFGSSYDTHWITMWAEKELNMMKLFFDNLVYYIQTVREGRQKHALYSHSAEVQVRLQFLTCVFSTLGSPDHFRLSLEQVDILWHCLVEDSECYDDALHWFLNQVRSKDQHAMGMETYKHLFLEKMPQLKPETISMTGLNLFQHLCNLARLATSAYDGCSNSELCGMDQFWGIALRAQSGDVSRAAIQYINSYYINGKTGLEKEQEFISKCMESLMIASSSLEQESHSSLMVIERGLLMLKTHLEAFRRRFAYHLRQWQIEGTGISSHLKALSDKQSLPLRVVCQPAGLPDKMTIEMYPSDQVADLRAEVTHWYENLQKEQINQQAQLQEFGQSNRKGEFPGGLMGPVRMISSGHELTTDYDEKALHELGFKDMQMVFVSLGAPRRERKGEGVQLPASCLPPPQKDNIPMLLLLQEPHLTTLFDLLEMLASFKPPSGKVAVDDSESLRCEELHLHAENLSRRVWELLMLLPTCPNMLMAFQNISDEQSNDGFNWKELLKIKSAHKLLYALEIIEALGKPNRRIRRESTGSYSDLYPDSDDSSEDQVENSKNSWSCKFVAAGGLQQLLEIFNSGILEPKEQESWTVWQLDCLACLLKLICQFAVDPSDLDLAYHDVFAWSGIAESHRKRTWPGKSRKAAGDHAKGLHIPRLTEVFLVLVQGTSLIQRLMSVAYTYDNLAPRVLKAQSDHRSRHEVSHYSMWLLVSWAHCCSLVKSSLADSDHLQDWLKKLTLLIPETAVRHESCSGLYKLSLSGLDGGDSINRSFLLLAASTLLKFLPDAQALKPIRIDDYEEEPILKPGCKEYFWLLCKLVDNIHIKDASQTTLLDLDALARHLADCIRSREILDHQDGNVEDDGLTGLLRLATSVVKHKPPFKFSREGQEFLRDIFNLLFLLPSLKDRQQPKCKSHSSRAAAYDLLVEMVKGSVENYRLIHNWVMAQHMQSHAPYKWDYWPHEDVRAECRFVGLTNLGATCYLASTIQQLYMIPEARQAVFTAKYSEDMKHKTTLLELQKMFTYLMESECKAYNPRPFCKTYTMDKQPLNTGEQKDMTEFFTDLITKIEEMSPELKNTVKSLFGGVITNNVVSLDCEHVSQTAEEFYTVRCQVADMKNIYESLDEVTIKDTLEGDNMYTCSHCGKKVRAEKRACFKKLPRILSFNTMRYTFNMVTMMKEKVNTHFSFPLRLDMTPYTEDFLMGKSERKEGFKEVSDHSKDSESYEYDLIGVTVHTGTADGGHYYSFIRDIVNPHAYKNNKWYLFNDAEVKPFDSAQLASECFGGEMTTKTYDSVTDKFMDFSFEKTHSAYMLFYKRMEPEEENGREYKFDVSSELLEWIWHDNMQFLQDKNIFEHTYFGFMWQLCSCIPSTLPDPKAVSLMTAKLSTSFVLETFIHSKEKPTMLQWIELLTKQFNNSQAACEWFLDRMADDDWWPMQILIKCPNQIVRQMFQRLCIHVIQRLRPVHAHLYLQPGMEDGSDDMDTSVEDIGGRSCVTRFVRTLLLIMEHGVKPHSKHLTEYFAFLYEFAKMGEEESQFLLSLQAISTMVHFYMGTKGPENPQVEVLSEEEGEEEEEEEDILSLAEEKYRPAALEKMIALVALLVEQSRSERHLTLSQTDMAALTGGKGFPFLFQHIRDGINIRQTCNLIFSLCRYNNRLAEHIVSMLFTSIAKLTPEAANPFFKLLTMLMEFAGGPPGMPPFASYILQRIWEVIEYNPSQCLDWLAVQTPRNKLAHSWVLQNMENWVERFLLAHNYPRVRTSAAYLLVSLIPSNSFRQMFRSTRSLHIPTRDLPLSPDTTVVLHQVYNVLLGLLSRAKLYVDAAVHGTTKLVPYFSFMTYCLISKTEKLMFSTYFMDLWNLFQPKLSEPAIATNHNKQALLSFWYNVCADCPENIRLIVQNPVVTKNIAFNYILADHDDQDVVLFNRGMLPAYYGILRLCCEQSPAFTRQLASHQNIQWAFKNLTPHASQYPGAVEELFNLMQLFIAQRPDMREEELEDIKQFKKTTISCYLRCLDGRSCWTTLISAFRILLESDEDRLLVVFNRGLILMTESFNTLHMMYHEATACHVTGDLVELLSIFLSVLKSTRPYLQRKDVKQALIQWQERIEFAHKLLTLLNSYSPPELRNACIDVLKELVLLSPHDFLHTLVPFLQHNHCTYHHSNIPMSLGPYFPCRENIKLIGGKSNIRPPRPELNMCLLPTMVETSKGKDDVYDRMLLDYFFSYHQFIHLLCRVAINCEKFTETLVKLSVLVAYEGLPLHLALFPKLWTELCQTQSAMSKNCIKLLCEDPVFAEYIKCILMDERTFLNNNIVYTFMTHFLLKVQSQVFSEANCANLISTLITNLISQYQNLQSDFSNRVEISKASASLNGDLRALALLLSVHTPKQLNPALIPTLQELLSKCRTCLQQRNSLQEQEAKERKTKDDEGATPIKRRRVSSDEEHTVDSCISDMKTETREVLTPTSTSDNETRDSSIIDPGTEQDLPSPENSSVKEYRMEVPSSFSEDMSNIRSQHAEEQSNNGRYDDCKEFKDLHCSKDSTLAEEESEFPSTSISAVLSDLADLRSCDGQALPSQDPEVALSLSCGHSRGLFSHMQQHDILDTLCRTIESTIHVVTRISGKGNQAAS
How it was run: (§1)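 Average log2 ratios of fragment over vehicle were obtained by unpaired t-test from global-median-normalised Spectronaut label-free quantities. Proteins with ≥2 unique peptides were included. HEK293T lysate (495 µg per sample) was treated in triplicate with fragment at 200 µM or vehicle for 3 h, then with Biotin-Ahx-Ub-VS at 0.5 µM final for 1 h, and labelled DUBs were NeutrAvidin-enriched and run by diaPASEF LC-MS/MS.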

USP36 = target: T1, USP36 (UniProt Q9P275)
T1 sequence (whole entry): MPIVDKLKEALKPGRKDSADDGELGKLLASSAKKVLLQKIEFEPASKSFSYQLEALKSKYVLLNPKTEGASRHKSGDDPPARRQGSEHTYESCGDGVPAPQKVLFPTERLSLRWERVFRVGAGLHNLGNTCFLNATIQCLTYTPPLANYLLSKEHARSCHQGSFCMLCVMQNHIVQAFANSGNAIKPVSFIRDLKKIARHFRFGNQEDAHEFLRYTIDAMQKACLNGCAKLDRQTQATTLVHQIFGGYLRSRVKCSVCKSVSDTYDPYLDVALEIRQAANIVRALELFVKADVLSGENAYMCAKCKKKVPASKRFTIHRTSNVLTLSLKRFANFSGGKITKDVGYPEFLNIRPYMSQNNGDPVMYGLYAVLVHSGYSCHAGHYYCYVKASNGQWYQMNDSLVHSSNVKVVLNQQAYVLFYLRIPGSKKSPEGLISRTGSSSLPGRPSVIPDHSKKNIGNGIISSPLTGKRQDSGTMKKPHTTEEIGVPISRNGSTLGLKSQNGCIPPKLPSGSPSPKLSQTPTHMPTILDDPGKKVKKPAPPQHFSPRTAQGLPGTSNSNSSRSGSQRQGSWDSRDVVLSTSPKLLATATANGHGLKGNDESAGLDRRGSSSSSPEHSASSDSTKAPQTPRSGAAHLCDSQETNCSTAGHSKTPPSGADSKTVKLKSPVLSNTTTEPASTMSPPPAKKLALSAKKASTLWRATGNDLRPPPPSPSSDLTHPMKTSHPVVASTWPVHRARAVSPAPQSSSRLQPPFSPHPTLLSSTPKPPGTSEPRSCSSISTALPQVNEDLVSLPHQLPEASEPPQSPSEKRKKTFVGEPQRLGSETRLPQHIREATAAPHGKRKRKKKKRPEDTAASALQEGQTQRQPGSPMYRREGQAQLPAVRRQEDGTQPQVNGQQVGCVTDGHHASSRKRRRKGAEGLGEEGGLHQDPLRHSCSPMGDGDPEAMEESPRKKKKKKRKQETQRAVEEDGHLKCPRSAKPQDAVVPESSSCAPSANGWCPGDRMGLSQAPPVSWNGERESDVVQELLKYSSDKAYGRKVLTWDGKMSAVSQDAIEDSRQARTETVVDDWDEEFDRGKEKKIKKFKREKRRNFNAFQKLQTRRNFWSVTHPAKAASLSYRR
How it was run: as §1

USP38 = target: T2, USP38 (UniProt Q8NB14)
T2 sequence (whole entry): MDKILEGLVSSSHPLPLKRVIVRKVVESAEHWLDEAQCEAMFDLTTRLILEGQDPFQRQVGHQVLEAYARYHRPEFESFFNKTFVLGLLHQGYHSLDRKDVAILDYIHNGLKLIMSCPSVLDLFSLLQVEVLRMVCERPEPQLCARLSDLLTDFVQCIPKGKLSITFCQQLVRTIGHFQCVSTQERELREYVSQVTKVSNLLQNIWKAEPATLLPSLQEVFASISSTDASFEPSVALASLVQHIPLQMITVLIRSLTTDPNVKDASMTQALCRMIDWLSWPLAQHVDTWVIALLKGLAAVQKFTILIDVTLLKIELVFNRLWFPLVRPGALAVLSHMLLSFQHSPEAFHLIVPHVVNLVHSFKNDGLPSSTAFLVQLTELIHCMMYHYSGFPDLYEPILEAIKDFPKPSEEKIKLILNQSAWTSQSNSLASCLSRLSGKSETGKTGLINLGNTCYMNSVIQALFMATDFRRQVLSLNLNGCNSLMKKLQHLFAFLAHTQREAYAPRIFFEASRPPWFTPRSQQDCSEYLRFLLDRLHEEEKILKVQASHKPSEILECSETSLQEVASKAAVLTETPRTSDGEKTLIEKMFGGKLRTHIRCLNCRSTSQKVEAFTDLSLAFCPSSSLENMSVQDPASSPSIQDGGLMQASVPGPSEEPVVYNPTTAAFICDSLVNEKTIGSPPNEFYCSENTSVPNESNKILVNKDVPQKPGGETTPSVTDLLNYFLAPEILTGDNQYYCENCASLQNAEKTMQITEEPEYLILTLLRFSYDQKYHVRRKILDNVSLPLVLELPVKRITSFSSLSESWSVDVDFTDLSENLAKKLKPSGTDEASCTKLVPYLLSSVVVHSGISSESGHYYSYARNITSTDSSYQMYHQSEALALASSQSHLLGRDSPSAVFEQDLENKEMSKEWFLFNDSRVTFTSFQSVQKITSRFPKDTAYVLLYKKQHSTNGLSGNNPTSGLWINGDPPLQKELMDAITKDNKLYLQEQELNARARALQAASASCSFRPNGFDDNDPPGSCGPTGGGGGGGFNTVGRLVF
How it was run: as §1

USP39 = target: T3, USP39 (UniProt Q53GS9)
T3 sequence (whole entry): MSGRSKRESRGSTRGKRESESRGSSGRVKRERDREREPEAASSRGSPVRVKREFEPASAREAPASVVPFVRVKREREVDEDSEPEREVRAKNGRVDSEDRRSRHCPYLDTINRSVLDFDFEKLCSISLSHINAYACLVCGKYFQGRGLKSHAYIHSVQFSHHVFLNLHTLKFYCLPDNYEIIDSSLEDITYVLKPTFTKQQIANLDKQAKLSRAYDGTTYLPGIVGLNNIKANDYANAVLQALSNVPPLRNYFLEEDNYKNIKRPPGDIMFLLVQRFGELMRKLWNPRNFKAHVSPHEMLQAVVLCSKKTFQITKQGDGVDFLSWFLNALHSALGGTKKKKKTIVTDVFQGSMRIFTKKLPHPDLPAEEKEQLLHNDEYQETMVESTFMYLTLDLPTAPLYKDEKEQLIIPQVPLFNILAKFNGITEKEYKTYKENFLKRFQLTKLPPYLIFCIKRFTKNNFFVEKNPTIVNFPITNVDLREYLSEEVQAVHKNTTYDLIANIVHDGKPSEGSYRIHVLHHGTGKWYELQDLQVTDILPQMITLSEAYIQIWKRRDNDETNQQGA
How it was run: as §1

USP4 = target: T4, USP4 (UniProt Q13107)
T4 sequence (whole entry): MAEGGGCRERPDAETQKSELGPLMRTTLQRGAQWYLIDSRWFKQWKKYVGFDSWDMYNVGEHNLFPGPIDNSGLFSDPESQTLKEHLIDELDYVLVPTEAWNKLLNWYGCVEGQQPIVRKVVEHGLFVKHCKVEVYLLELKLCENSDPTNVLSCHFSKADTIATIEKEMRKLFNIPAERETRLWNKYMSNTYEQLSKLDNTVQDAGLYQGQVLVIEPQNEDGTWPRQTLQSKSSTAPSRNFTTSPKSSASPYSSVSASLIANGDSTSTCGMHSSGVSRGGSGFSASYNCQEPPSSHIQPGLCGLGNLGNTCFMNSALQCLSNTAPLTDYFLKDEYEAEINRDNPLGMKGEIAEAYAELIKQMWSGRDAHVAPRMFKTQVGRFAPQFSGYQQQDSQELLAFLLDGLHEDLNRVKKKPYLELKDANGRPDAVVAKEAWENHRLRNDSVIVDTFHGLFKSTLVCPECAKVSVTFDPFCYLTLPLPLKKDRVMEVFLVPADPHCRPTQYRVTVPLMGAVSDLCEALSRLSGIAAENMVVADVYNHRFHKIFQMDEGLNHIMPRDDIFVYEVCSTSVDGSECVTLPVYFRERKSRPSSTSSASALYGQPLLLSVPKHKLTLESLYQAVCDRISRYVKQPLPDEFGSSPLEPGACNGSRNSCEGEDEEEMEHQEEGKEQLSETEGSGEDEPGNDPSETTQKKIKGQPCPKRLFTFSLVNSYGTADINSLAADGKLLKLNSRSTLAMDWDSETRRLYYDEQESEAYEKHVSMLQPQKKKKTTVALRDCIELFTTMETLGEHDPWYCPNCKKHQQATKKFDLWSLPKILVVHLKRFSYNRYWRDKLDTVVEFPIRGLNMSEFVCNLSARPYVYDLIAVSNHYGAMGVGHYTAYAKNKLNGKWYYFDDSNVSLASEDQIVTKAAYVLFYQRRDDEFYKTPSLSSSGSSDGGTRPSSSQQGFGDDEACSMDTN
How it was run: as §1

Measured: log2 ratio of Biotin-Ahx-Ub-VS probe labelling

COc1cc(Cl)c(C)cc1NC(=O)CCl
inactive: USP34 -0.327 | USP36 -0.122 | USP38 -0.241 | USP39 -0.366 | USP4 -0.423
